In PubChem BioAssay (NCATS):
Values joined by “and” are separate entries in the source; they are usually repeats but may differ in a detail not shown here. Equal entries are not always repeated. Results filed as inconclusive are left out. A number with no mark means an inactive call. Active and inactive are the calls of the source. Calls come from the whole dose curve; as a rule, active = well fitted cell-killing curve with a large enough effect; inconclusive = small, poorly fitted or top-dose-only effect, or effect the other way; inactive = no such curve, though single readings can be large or run the other way.

experiment: qHTS of pediatric cancer cell lines to identify multiple opportunities for drug repurposing: Confirmatory screen for Rh30 cells (AID 1347126); conditions: Rh30 rhabdomyosarcoma cell viability; series mostly up to 45.9 µM; activity change, negative = cytotoxic: at the top concentration; note: nearly all actives have a fitted effect of over 55% in size; for activity change, negative = cytotoxic: % is set by controls: 0 for no effect and ±100 for the full control effect
Procedure, shortened: (§1)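 Viability after 48 h compound treatment at 37C, 500-1,000 cells/well, read as ATP luminescence with CellTiter-Glo. Primary screens used 11-point (MIPE, 0.78 nM-46 µM) or 8-point (NPC, 0.59 nM-46 µM) final concentrations; follow-up screens used 11-point dilutions.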
Potency is the fitted concentration of half-maximal effect.

SMILES	activity change, negative = cytotoxic	Potency
Nc1nc(Cl)nc2c1ncn2[C@H]1C[C@H](O)[C@@H](CO)O1	-28.9%	–
CC(S)C(=O)NCC(=O)O (stereo not drawn)	–	10400 nM (active)
Nc1ccn([C@@H]2O[C@H](CO)[C@@H](O)C2O)c(=O)n1 (stereo partly drawn)	8.33%	–
CS(=O)(=O)OCCCCOS(C)(=O)=O	5.45%	–
Nc1ncn([C@H]2C[C@H](O)[C@@H](CO)O2)c(=O)n1	13.1%	–
CC(C)C[C@H](NC(=O)[C@H](Cc1ccccc1)NC(=O)c1cnccn1)B(O)O	–	233 nM (active)
Oc1ccc(-c2nc(-c3ccc(F)cc3)c(-c3ccncc3)[nH]2)cc1	–	14700 nM (active)
O=C(CCc1ccc(O)cc1)c1c(O)cc(O)cc1O	4.2%	–
CCN(CC)C(=S)SSC(=S)N(CC)CC	-25.4%	–
Cc1ccc(NC(=O)c2ccc(CN3CCN(C)CC3)cc2)cc1Nc1nccc(-c2cccnc2)n1	12.5%	–
O=C1c2c(O)cc(O)cc2OC(c2ccc(O)c(O)c2)C1O (stereo not drawn)	3.43%	–
CCCCc1ccc2nc(NC(=O)OC)[nH]c2c1	–	9270 nM (active)
CCN(CCO)CCCC(C)Nc1ccnc2cc(Cl)ccc12 (stereo not drawn)	1.96%	–
Cc1cc(C2CCCCC2)n(O)c(=O)c1	–	8270 nM (active)
CN(C)c1ccc2nc3ccc(=[N+](C)C)cc-3sc2c1	–	1170 nM (active)
Nc1nc(OCc2ccccc2)c2[nH]cnc2n1	-7.09%	–
CCN(CC)CCOc1ccc(Nc2ncc3cc(-c4c(Cl)cccc4Cl)c(=O)n(C)c3n2)cc1	–	7370 nM (active)
Clc1ccc(C(Cn2ccnc2)OCc2ccsc2Cl)c(Cl)c1 (stereo not drawn)	-19%	–
Cc1nc(Nc2ncc(C(=O)Nc3c(C)cccc3Cl)s2)cc(N2CCN(CCO)CC2)n1	–	414 nM (active)
CC(=O)O[C@H]1C(=O)[C@@]2(C)C([C@H](OC(=O)c3ccccc3)[C@]3(O)C[C@H](OC(=O)[C@H](O)[C@@H](NC(=O)c4ccccc4)c4ccccc4)C(C)=C1C3(C)C)[C@]1(OC(C)=O)CO[C@@H]1C[C@@H]2O (stereo partly drawn)	0.436%	–
CCOc1cc(CC(=O)N[C@@H](CC(C)C)c2ccccc2N2CCCCC2)ccc1C(=O)O	-25.8%	–
CC1(C)C(=O)N(CCN2CCC(C(=O)c3ccc(F)cc3)CC2)c2ccccc21	0%	–

experiment: qHTS of pediatric cancer cell lines to identify multiple opportunities for drug repurposing: Confirmatory screen for Saos-2 cells (AID 1347127); conditions: Saos-2 osteosarcoma cell viability; series mostly up to 45.9 µM; activity change, negative = cytotoxic: at the top concentration; note: nearly all actives have a fitted effect of over 60% in size;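 for activity change, negative = cytotoxic: plate controls were DMSO for no effect and bortezomib for full effect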
Procedure, shortened: as §1

SMILES	activity change, negative = cytotoxic	outcome	Potency
Nc1nc(Cl)nc2c1ncn2[C@H]1C[C@H](O)[C@@H](CO)O1	-25.4%	–	–
CC(S)C(=O)NCC(=O)O (stereo not drawn)	17.2%	–	–
Nc1ccn([C@@H]2O[C@H](CO)[C@@H](O)C2O)c(=O)n1 (stereo partly drawn)	–	inactive	–
Nc1ncn([C@H]2C[C@H](O)[C@@H](CO)O2)c(=O)n1	–	inactive	–
COc1cc(C(C)=O)ccc1OCCCN1CCC(c2noc3cc(F)ccc23)CC1	3.5%	–	–
C[C@]12CCC(=O)C=C1CC[C@@H]1[C@H]2[C@@H](O)C[C@@]2(C)[C@H]1CC[C@]2(O)C(=O)CO	1.43%	–	–
CC(C)C[C@H](NC(=O)[C@H](Cc1ccccc1)NC(=O)c1cnccn1)B(O)O	–	–	0.208 µM (active)
O=C(CCc1ccc(O)cc1)c1c(O)cc(O)cc1O	7.95%	–	–
CCCOc1ccc2nc(NC(=O)OC)[nH]c2c1	–	–	0.827 µM (active)
CCN(CC)C(=S)SSC(=S)N(CC)CC	–	–	16.5 µM (active)
Cc1ccc(NC(=O)c2ccc(CN3CCN(C)CC3)cc2)cc1Nc1nccc(-c2cccnc2)n1	14.7%	–	–
Cc1c(C(=O)NN2CCCCC2)nn(-c2ccc(Cl)cc2Cl)c1-c1ccc(Cl)cc1	–	–	20.8 µM (active)
O=C(NCC1CCCCN1)c1cc(OCC(F)(F)F)ccc1OCC(F)(F)F (stereo not drawn)	-13%	–	–
O=C1c2c(O)cc(O)cc2OC(c2ccc(O)c(O)c2)C1O (stereo not drawn)	17.5%	–	–
CCCCc1ccc2nc(NC(=O)OC)[nH]c2c1	–	–	0.233 µM (active)
CCN(CCO)CCCC(C)Nc1ccnc2cc(Cl)ccc12 (stereo not drawn)	19.3%	–	–
CN(C)c1ccc(O)c2c1C[C@H]1C[C@H]3[C@H](N(C)C)C(=O)C(C(N)=O)=C(O)[C@@]3(O)C(=O)C1=C2O	–	inactive	–
CC[C@]1(O)C[C@H]2CN(CCc3c([nH]c4ccccc34)[C@@](C(=O)OC)(c3cc4c(cc3OC)N(C=O)[C@H]3[C@@](O)(C(=O)OC)[C@H](OC(C)=O)[C@]5(CC)C=CCN6CC[C@]43[C@@H]65)C2)C1	–	–	8.3 nM (active) and 165 nM (active)
CN(C)c1ccc2nc3ccc(=[N+](C)C)cc-3sc2c1	–	–	1.17 µM (active)
Nc1nc(OCc2ccccc2)c2[nH]cnc2n1	-7%	–	–
CCN(CC)CCOc1ccc(Nc2ncc3cc(-c4c(Cl)cccc4Cl)c(=O)n(C)c3n2)cc1	–	–	1.47 µM (active)
Clc1ccc(C(Cn2ccnc2)OCc2ccsc2Cl)c(Cl)c1 (stereo not drawn)	–	–	10.4 µM (active)
Cc1nc(Nc2ncc(C(=O)Nc3c(C)cccc3Cl)s2)cc(N2CCN(CCO)CC2)n1	15%	–	–
CC(=O)O[C@H]1C(=O)[C@@]2(C)C([C@H](OC(=O)c3ccccc3)[C@]3(O)C[C@H](OC(=O)[C@H](O)[C@@H](NC(=O)c4ccccc4)c4ccccc4)C(C)=C1C3(C)C)[C@]1(OC(C)=O)CO[C@@H]1C[C@@H]2O (stereo partly drawn)	–	–	0.0233 µM (active)
CCOc1cc(CC(=O)N[C@@H](CC(C)C)c2ccccc2N2CCCCC2)ccc1C(=O)O	4.77%	–	–
CC1(C)C(=O)N(CCN2CCC(C(=O)c3ccc(F)cc3)CC2)c2ccccc21	-25.6%	–	–
